{
  "source": "PubChem BioAssay AID1347415",
  "about": "(National Center for Advancing Translational Sciences (NCATS), 2020)",
  "note": "Results filed as inconclusive are left out. Unmarked numbers belong to inactive results. Active and inactive are the calls of the source. The call rests on the fitted dose curve; in most records, active means well fitted inhibition curve with a large enough effect; inconclusive means small, poorly fitted or top-dose-only effect; inactive means no such curve, though single readings can be large or run the other way.",
  "data": [
    {"test": "qHTS to identify inhibitors of the type 1 interferon - major histocompatibility complex class I in skeletal muscle: tertiary screen by RT-qPCR", "conditions": "C25cl48 human myoblasts, IFN-beta, HLA-B RT-qPCR, 24 h; series mostly up to 49.8 µM; activity change, negative = inhibition: at the top concentration", "from_the_text": "Assay Submitter (PI): Travis B. Kinder Ph.D. & James Inglese Ph.D. Assay Development and Screening Technology Laboratory (ADST) National Center for Advancing Translational Sciences (NCATS), Rockville, MD National Institute of Health (NIH), Bethesda, Maryland Idiopathic inflammatory myopathies, collectively referred to as myositis, are a group of rare autoimmune diseases characterized by skeletal muscle inflammation, weakness, and usually accompanied by systemic pathologies of the skin, lungs, or vasculature. Current immunosuppressive therapies and glucocorticoids are often not curative and are accompanied by harsh side effects, especially in children with juvenile myositis. We initiated a drug repurposing and development program to identify more targeted, less toxic therapeutics to treat myositis. Although its cause is not known, muscle from a subset of patients have an abundance of the inflammatory type 1 interferon (IFN) and a down-stream product major histocompatibility complex class I (MHC class I), which are both thought to contribute to damage and weakness. We conducted quantitative high throughput screening (qHTS) on 6,576 compounds (4,679 unique) through a series of cell-based assays to identify those that inhibit the IFN-stimulated expression of MHC class I in muscle precursor cells (myoblasts). The compound identification and evaluation strategy utilized a primary screen with reporter-tagged MHC class I in genome-engineered myoblasts, ATP content counter screen for viability, HLA-ABC immunofluorescence secondary screen, and HLA-B RT-qPCR tertiary screen. To determine if active compounds identified by qHTS in HLA-B HiBit reporter cells, and confirmed by HLA-ABC immunofluorescence, can inhibit the transcription of HLA-B mRNA, compounds were assayed by RT-qPCR. Briefly, 62 compounds identified from primary, counter, and secondary screening as inhibitory with minimal cytotoxicity were dispensed into 384-well plates using acoustic dispensing in a 6-point, 1:7 titration with a high final concentration of 10 uM. Normal immortalized human myoblasts C25cl48 were added to the plate with 4.0 ng/ml human IFN-beta for 24 hours, and cells were harvested and assayed by the Cells-to-Ct kit with TaqMan assays (Thermo Fisher).\nPROTOCOL TABLE (as described by Inglese et al., 2007) SEQUENCE No. (e.g., 1, 2, 3, etc.); […] (e.g., Cells, Incubation, Reagent, etc.); VALUE; DESCRIPTION 0; Compounds; 150 nl; Follow-up compounds dispensed at 150 nl/well with Labcyte Echo 655 acoustic dispenser into one Corning white/clear bottom, high base TC 384-well plates (3765) 1a; Cells; 30 uL; Using a p200 manual pipette, seed 780 cells/well into 1 plate in 30 ul/well of iHSKM growth medium without dexamethasone into columns wells A1-A6. […]", "units": {"activity change, negative = inhibition": "%"}, "values": [
      {"smiles": "C[C@@H]1O[C@@H](O[C@H]2C[C@@H](O)[C@]3(CO)[C@H]4[C@H](O)C[C@]5(C)[C@@H](C6=CC(=O)OC6)CC[C@]5(O)[C@@H]4CC[C@]3(O)C2)[C@H](O)[C@H](O)[C@H]1O", "activity change, negative = inhibition": -14.7},
      {"smiles": "Cc1[nH]nc2ccc(-c3cncc(OC[C@@H](N)Cc4c[nH]c5ccccc45)c3)cc12", "Potency": "207 nM (active)"},
      {"smiles": "CC(C)[C@]12O[C@H]1[C@@H]1O[C@@]13[C@@]1(C)CCC4=C(COC4=O)[C@@H]1C[C@@H]1O[C@@]13C2=O", "activity change, negative = inhibition": -132},
      {"smiles": "COc1cccc2c1C(=O)c1c(O)c3c(c(O)c1C2=O)C[C@@](O)(C(=O)CO)CC3OC1CC(N2CCOC(OC)C2)C(O)C(C)O1", "note": "(stereo not given in full)", "Potency": "92.4 nM (active)"},
      {"smiles": "C[C@@H]1O[C@@H](O[C@@H]2C=C3CC[C@@H]4[C@H](CC[C@]5(C)[C@@H](c6ccc(=O)oc6)CC[C@]45O)[C@@]3(C)CC2)[C@H](O)[C@H](O)[C@H]1O", "activity change, negative = inhibition": -8.47}
    ]}
  ]
}
